In PubChem BioAssay (NCI):
This is part of a sample that, as a whole, favours compounds with a hit. Of some 79,000 tested, about 15% had one in any assay. A number with no mark means an inactive call. Cut-off read from the data, not from the text of the source: active = growth inhibition above about 70%; inactive = the rest.

Test: NCI Yeast Anticancer Drug Screen. Data for the CLN2oe strain (AID 163);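 note: 0% = growth of vehicle-only control cultures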
Settings: S. cerevisiae CLN2oe strain, at 1.2 µM, stronger effect = higher value
Procedure, shortened: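 Read-out: yeast growth inhibition, expressed relative to vehicle-only controls. The strain bears an engineered cell-cycle alteration.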

SMILES	growth inhibition [%]
CCN(CC)CC[n+]1ccc2c(C)c3[nH]c4ccc(O)cc4c3c(C)c2c1	-8
O=[n+]1c2ccc(Cl)cc2n([O-])c2ccc(Cl)cc21	-1
CCOP(=O)(OCC)C(Cc1ccccc1)N=C(c1ccccc1)c1ccccc1 (centres undefined)	-50
CC[C@@]1(O)C(=O)OCc2c1cc1n(c2=O)Cc2cc3c(N)cccc3nc2-1	25
COC1C=COC2(C)Oc3c(C)c(O)c4c(c3C2=O)/C(=N/C2CCC(O)OC2C)C=C(NC(=O)/C(C)=C\C(=O)C2CC2C(O)C(C)C(O)C(C)C(OC(C)=O)C1C)C4=O (centres undefined)	-11
COc1cc2c(c(OC)c1OC)-c1c(cc3c(c1OC)OCO3)CC(C)C(C)(O)C2OC(=O)c1ccccc1 (centres undefined)	27
O=c1ssc2ncccc12	-7
O=C1C2C(C(=O)N1c1ccc(OCc3ccccc3)cc1)C1c3ccccc3C2C2CCCCN21 (centres undefined)	-5
COc1ccc(-c2cn(-c3ccc(I)cc3)c3ncnc(N)c23)cc1	-7
CCOC(=O)C(NC(=O)c1ccccc1)(N1CCN(c2cc3c(cc2F)c(=O)c(C(=O)O)cn3C2CC2)CC1)C(F)(F)F (centres undefined)	-1
C/C(=N\O)C1CC2C=C(C#N)C1N(Cc1ccccc1)C2 (centres undefined)	-5
CC/C(=C(\c1ccccc1)c1ccc(OCCN(C)C)cc1)c1ccccc1	4
COc1ccccc1N=NC(C(=O)c1ccccc1)C(=O)c1ccccc1	16
CC(O)C(O)C(O)C(/C=N\Nc1ccccc1)=N/Nc1ccccc1 (centres undefined)	-7
COc1ccc(/C=C2\SC(=S)N(/C=C/c3nc4ccccc4[nH]c3=O)C2=O)cc1OC	-17
N#CN=Nc1cc(Cl)c(N=NC#N)cc1Cl	-25
Cc1ccc(S(=O)(=O)Oc2cc(Cl)c(Cl)cc2Cl)cc1	-2
c1ccc2c(c1)Oc1cccc3cccc-2c13	18
O=C(c1ccc(Cl)cc1Cl)C(Cl)Cl	-11
CC(C)C1=CCC2C(=C1)CCC1C(C)(C(=O)O)CCCC21C (centres undefined) (tested in a mixture with another compound)	-2

SMILES	growth inhibition [%]
COc1cc(/C=C2\CCc3ccccc3C2=O)cc(OC)c1OC	13
CC(=O)[O][Bi]([c]1ccccc1)[c]1ccccc1	22
S=C(N/N=C/c1ccccn1)Nc1ccc(Cl)cc1	-3
COc1cc(CC2CC(c3ccc4c(c3)OCO4)OC2=O)cc(OC)c1OC (centres undefined)	2
CNC1C(OC2C(OC3C(O)C(O)C(N=C(N)N)C(O)C3N=C(N)N)OC(C)C2(O)CO)OC(CO)C(O)C1O (centres undefined)	-7
NNC(=O)CCc1ccc2ccc3ccccc3c2c1	-10
Oc1ccc2ccccc2c1C(c1ccc(Cl)cc1)c1c(O)ccc2ccccc12	0
CCCCN(CCCC)CCSc1ccc(Cl)cc1	-12
CCC(C)COC(=O)c1ccc(N=Cc2ccc(C=Nc3ccc(C(=O)OCC(C)CC)cc3)cc2)cc1 (centres undefined)	0
CC1(C)C(=O)OC(n2cc(F)c(=O)[nH]c2=O)C1=O (centres undefined)	12
O=[N+]([O-])CC(SCc1ccccc1)c1ccc2c(c1)OCO2 (centres undefined)	3
COc1cc2c(cc1[N+](=O)[O-])C(=O)C(Br)(Br)CCC2	21
OCC1OC(OCC(O)C(O)C(O)C(/C=N/Nc2ccccc2)=N/Nc2ccccc2)C(O)C(O)C1O (centres undefined)	4
COc1ccc(N=C2C(=O)Nc3ccc(Br)cc32)cc1	-7
Cn1c(=O)c2ccccc2c2ccccc21	1
CC[n+]1ccc2c(C)c3[nH]c4ccc(O)cc4c3c(C)c2c1	5
CC(=O)ON1C(=O)c2cccc3cccc(c23)C1=O	8
COc1ccc2ccc3ccccc3c2c1C=O	-6
OC1CCCc2c1cc1ccc3cccc4ccc2c1c34 (centres undefined)	-9
